From PubChem BioAssay AID720584 (National Center for Advancing Translational Sciences (NCATS), 2013)
The list shows a part of the results. Results filed as inconclusive are left out. Values without a mark were called inactive. Activity calls are given as the source filed them. Calls come from the whole dose curve; as a rule, active = well fitted inhibition curve with a large enough effect; inconclusive = small, poorly fitted or top-dose-only effect; inactive = flat fitted curve, though single readings scatter.
% is set by controls: 0 for no effect and ±100 for the full control effect; potency is the fitted concentration of half-maximal effect.
Note: nearly all actives have a fitted effect of over 75% in size.

These compounds were tested on Trypanosoma brucei pyruvate kinase (TbPYK) (assay: qHTS of Trypanosoma Brucei Inhibitors: Orthogonal Assay for Cherry-picked Compounds). Conditions: recombinant TbPYK, ADP-Glo luminescence, 60 min; series mostly up to 76.9 µM; activity change, negative = inhibition: at the top concentration.
Text: Members of the Trypanosomatidae family of parasitic protozoans cause a spectrum of diseases throughout the tropical and subtropical world. Sleeping sickness, caused by two subspecies of Trypanosoma brucei, is endemic to areas of sub-Saharan Africa, while Chagas' disease, a manifestation of Trypanosoma cruzi infection, is prevalent throughout Central and South America. In addition, many species of Leishmania are responsible for a range of cutaneous and visceral diseases, causing ulcers, destructive lesions and kalaazar, a lethal infection of the viscera. These diseases cause severe public health and economic burdens on populations that are often already caught in a tragic cycle of poverty, poor nutrition and disease. Collectively, parasites of the trypanosomatid family infect 30 million people worldwide (~500 million live in endemic areas), and account for ~130K deaths annually. Existing treatments have developed little in the past 50 years, and suffer from toxicity, poor efficacy and resistance; the goal of this project is to develop lead drugs that will be suitable for entry into pre-clinical trials. […] Glycolysis in axenically cultured T. cruzi, representing the intracellular pathogenic stage, is also essential for these parasites. {Engel, 1987} This project aims to discover and optimize selective inhibitors of the glycolytic enzyme pyruvate kinase (PYK) from Trypanosoma brucei, the parasite that causes sleeping sickness. […] Trypanosomatid PYKs show significant differences from their human counterparts including only 47-50% sequence identity and different allosteric and activation properties.{Callens, 1992} To this end, a qHTS was done against the MLSMR to discover inhibitors. To confirm activity of the cherrypicked compounds, an orthogonal assay was developed. While the primary qHTS provides a luminescence-based detection of TbPyK by measuring ATP production, the orthogonal assay will measure the amount of ADP substrate remaining. Decrease in activity signal indicative of inhibition of T. brucei proliferation is the desired outcome for this assay. NIH Molecular Libraries Probe Production Network [MLPCN] NIH Chemical Genomics Center [NCGC] Grant: MH095452 PI Name: Malcolm Walkinshaw, University of Edinburgh
Briefly, 2 uL of substrate/TbPYK buffer (all columns but column 4) are dispensed into Greiner white solid-bottom 1536-well assay plates. Column 4 gets just buffer without enzyme. Compounds are then transferred via Kalypsys pin tool equipped with 1536-pin array (10 nL slotted pins, V&P Scientific, San Diego, CA). Following addition of compound, 1 uL of ADP (130 uM final concentration, columns 1-48) is added to initiate the reaction. The plates are then incubated at room temperature for 60 minutes. ADP-Glo (Promega) reagent I is added (2.5 uL) and plates incubated for 10 minutes. ADP-Glo reagent II is then added (5 uL), followed by a 10 minute room temperature incubation, before being transferred to a ViewLux high-throughput CCD imager (PerkinElmer), wherein single end-point measurements of luminescence are acquired using a clear filter. All reagents are diluted in an assay buffer consisting of 50 mM TEA (pH 7.2), 100 mM KCl, 10 mM MgCl2, 0.05% BSA and 0.01% Tween-20.
`O=C(Nc1ccc(S(=O)(=O)N2CCOCC2)cc1)c1ccc2ncsc2c1` was tested, and the Potency was 15.8 µM (active). `O=c1[nH]c2ccccc2n2c(-c3ccccc3)nnc12` was tested, and the Potency was 0.1 µM (active). For `Cc1cccc(-n2c(N)c(C(=O)N3CCN(C)CC3)sc2=S)c1`, the Potency was 5.01 µM (active). In the case of `COc1cccc(C(=O)c2cc3ccc(O)cc3oc2=O)c1`, the “activity change, negative = inhibition” value is reported as -2.74%. For `O=C(CCCCCn1c(=S)[nH]c2ccsc2c1=O)NC1CCCCC1`, the Potency was 14.1 µM (active). For `COCCNC(=O)Nc1ccc2nc(-c3ccco3)c(-c3ccco3)nc2c1`, the Potency was 8.91 µM (active). With `O=C(CSc1nnc(-c2ccco2)n1CC1CCCO1)c1ccccc1` (stereo unspecified) the Potency was 35.5 µM (active). `O=C(COC(=O)c1ccccc1)c1ccc2c(c1)OCCO2` was tested, and the “activity change, negative = inhibition” value was 0.431%. In the case of `Cc1cc(C#N)c(SCC(N)=O)nc1-c1ccc(F)cc1`, the Potency is reported as 5.01 µM (active). For `C=CCn1c(=S)[nH]c2scc(-c3ccco3)c2c1=O`, the Potency was 17.8 µM (active). In the case of `O=C(CN1CCN(c2ccc(O)cc2)CC1)Nc1cc(S(=O)(=O)N2CCOCC2)ccc1Cl`, the Potency is reported as 12.6 µM (active). With `Cc1nonc1C(=O)N/N=C/c1ccc(O)cc1` the “activity change, negative = inhibition” value was 13.7%. For `Oc1c(CN2CCOCC2)ccc(CN2CCOCC2)c1O`, the Potency was 7.08 µM (active). In the case of `N#Cc1c(N2CCCCC2)nc(N)c2c(N)nc(SCC(=O)O)cc12`, the Potency is reported as 35.5 µM (active). For `Cc1ccc(/C=C/C(=O)Nc2ccc([N+](=O)[O-])c(NC(=O)/C=C/c3ccc(C)o3)c2)o1`, the Potency was 20 µM (active). With `O=C(CSc1ccc(-c2ccco2)nn1)Nc1cccc(F)c1` the Potency was 31.6 µM (active). `Cc1ccc(NC(=O)c2cc(-c3ccc(C)o3)nc3ccccc23)nc1` was tested, and the Potency was 35.5 µM (active). In the case of `CC(=O)N1CC[n+]2c(-c3ccc([N+](=O)[O-])cc3)csc21`, the Potency is reported as 1.78 µM (active). With `COc1ccc(Cc2nnc(NS(=O)(=O)Cc3ccccc3)s2)cc1` the “activity change, negative = inhibition” value was -11.1%. With `Cc1nc2ccc(S(=O)(=O)NCC(=O)O)cc2s1` the Potency was 11.2 µM (active). For `CN(c1ccccc1)S(=O)(=O)c1cccc(NC(=O)Cc2ccc(Cl)cc2)c1`, the Potency was 12.6 µM (active). With `c1ccc(-c2nnc3n2NC(c2ccc4c(c2)OCO4)S3)cc1` (stereo unspecified) the Potency was 0.141 µM (active). With `COc1cc(C2CC(=O)N3CN(Cc4ccccc4)CSC3=C2C#N)ccc1OCc1ccccc1` (stereo unspecified) the Potency was 0.447 µM (active). With `Cc1ccc(C)c2c1cc(C)c1nnc(SCC(=O)Nc3cccc(C(=O)O)c3)n12` the Potency was 1 µM (active). With `Cc1c(C)c(C)c(S(=O)(=O)N2CCC3(CC2)OCCO3)c(C)c1C` the “activity change, negative = inhibition” value was -2.02%. In the case of `NC(=O)c1c(Nc2nc3c(F)cccc3s2)sc2c1CCCC2`, the Potency is reported as 8.91 µM (active). For `COc1cccc(C(=O)Nc2ccc(N3CCCC3)cc2)c1`, the “activity change, negative = inhibition” value was -6.36%. `O=C1C=CC(=O)N1c1ccc(N2CCCCC2)cc1` was tested, and the Potency was 3.55 µM (active). With `COC(=O)/C=C\C(=O)Nc1cccc([N+](=O)[O-])c1` the Potency was 17.8 µM (active). In the case of `Cc1cc(C2=NNC(=Nc3ccc(S(=O)(=O)N4CCOCC4)cc3)SC2)c(C)n1CC1CCCO1` (stereo unspecified), the Potency is reported as 15.8 µM (active). In the case of `CSc1c(SCc2ccccc2)cnn(Cc2ccccc2)c1=O`, the Potency is reported as 14.1 µM (active).
